# According to the supplement of paper PMC8728848:
# Only a selection was taken, and the strongest signals are over-represented in it overall.
# B1: DBA (Dolichos biflorus) (protein)
# chain: ANIQSFSFKNFNSPSFILQGDATVSSGKLQLTKVKENGFPLRFPSGRAFYSSPIQIYDKFTGAVASWATSFTVKISAPSKASFADGIAFALVPVGSEPRRNGGYLGVFDSDVYNNSAQTVAVEFDTLSNSGWDPSMKHIGIDVNSIKSIATVSWDLANGENAEILITYNAATSLLVVSLVHPSRRTSYILSERVDITNELPEYVGVGFSATTGLSEGYIETHDVLSWSFASRLPDDSTAEPLDLARYLVRNVL
# Columns and labels:
# Test in all cases: glycan array binding signal (z-score within array); higher = stronger binding
# Conditions in all cases: glycan notation: IUPAC condensed, linker removed
# [1] = target: Fuc(a1-2)Gal(b1-3)GalNAc(a1-3)[Fuc(a1-2)]Gal(b1-4)Glc
# In short: (§1)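 Columns mapping to the same glycan were averaged after glycan names were converted to IUPAC-condensed notation. The data come from 3228 arrays in the Consortium for Functional Glycomics database, limited to those with an available protein sequence. Binding is reported as a within-array Z-score averaged across arrays of one protein sequence and across linkers.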
# [2] = target: Fuc(a1-2)Gal(b1-3)GlcNAc(b1-3)[Gal(b1-4)GlcNAc(b1-6)]Gal(b1-4)Glc
# In short: as §1
# [3] = target: Fuc(a1-2)Gal(b1-3)GlcNAc(b1-3)[Neu5Ac(a2-6)Gal(b1-4)GlcNAc(b1-6)]Gal(b1-4)Glc
# In short: as §1
# [4] = target: Fuc(a1-2)Gal(b1-3)[Fuc(a1-4)]GlcNAc
# In short: as §1
# Fuc(a1-2)Gal(b1-4)Glc6S = target: Fuc(a1-2)Gal(b1-4)Glc6S
# In short: as §1
# [5] = target: Fuc(a1-2)Gal(b1-4)[Fuc(a1-3)]GlcNAc(b1-3)GalNAc
# In short: as §1
# [6] = target: Fuc(a1-2)Gal3S(b1-4)GlcNAc
# In short: as §1
# Fuc(a1-2)Gal6S(b1-4)Glc = target: Fuc(a1-2)Gal6S(b1-4)Glc
# In short: as §1
# [7] = target: Fuc(a1-2)[GalNAc(a1-3)]Gal
# In short: as §1
# [8] = target: Fuc(a1-2)[GalNAc(a1-3)]Gal(b1-3)GlcNAc(b1-6)GalNAc
# In short: as §1
# [9] = target: Fuc(a1-2)[GalNAc(a1-3)]Gal(b1-4)Glc
# In short: as §1
# [10] = target: Fuc(a1-2)[GalNAc(a1-3)]Gal(b1-4)GlcNAc
# In short: as §1
# [11] = target: Fuc(a1-2)[GalNAc(a1-3)]Gal(b1-4)[Fuc(a1-3)]GlcNAc(b1-3)GalNAc
# In short: as §1
# [12] = target: Fuc(a1-3)[Gal(b1-4)]GlcNAc(b1-2)Man
# In short: as §1
# [13] = target: Fuc(a1-3)[Gal(b1-4)]GlcNAc(b1-4)Gal(b1-4)[Fuc(a1-3)]GlcNAc
# In short: as §1
# [14] = target: Fuc(a1-3)[Gal3S(b1-4)]GlcNAc6S
# In short: as §1
# Fuc(a1-4)GlcNAc = target: Fuc(a1-4)GlcNAc
# In short: as §1
# Gal(a1-3)Gal(b1-3)GlcNAc = target: Gal(a1-3)Gal(b1-3)GlcNAc
# In short: as §1
# Gal(a1-3)Gal(b1-4)Glc = target: Gal(a1-3)Gal(b1-4)Glc
# In short: as §1
# [15] = target: Gal(a1-4)Gal(b1-3)GlcNAc(b1-2)Man(a1-3)[Gal(a1-4)Gal(b1-3)GlcNAc(b1-2)Man(a1-6)]Man(b1-4)GlcNAc(b1-4)GlcNAc
# In short: as §1
# Gal(a1-4)GlcNAc = target: Gal(a1-4)GlcNAc
# In short: as §1
# Gal(b1-2)Gal = target: Gal(b1-2)Gal
# In short: as §1
# [16] = target: Gal(b1-3)GlcNAc(b1-3)Gal(b1-4)GlcNAc(b1-3)Gal(b1-4)GlcNAc(b1-2)[Gal(b1-3)GlcNAc(b1-3)Gal(b1-4)GlcNAc(b1-3)Gal(b1-4)GlcNAc(b1-6)]Man(a1-6)[Gal(b1-3)GlcNAc(b1-3)Gal(b1-4)GlcNAc(b1-3)Gal(b1-4)GlcNAc(b1-2)Man(a1-3)]Man(b1-4)GlcNAc(b1-4)[Fuc(a1-6)]GlcNAc
# In short: as §1
# [17] = target: Gal(b1-3)GlcNAc(b1-3)Gal(b1-4)[Fuc(a1-3)]GlcNAc(b1-6)[Gal(b1-3)GlcNAc(b1-3)]Gal(b1-4)Glc
# In short: as §1
# [18] = target: Gal(b1-3)GlcNAc(b1-3)GalNAc
# In short: as §1
# [19] = target: Gal(b1-4)GlcNAc(b1-3)Gal(b1-3)GlcNAc
# In short: as §1
# [20] = target: Gal(b1-4)GlcNAc(b1-3)GalNAc
# In short: as §1
# [21] = target: Gal(b1-4)GlcNAc(b1-6)[Gal(b1-3)]GalNAc
# In short: as §1
# GalNAc(a1-3)GalNAc = target: GalNAc(a1-3)GalNAc
# In short: as §1
# [22] = target: GalNAc(a1-3)GalNAc(a1-3)Gal(a1-4)Gal(b1-4)GlcNAc
# In short: as §1
# [23] = target: GalNAc(a1-3)GalNAc(b1-3)Gal(a1-4)Gal(b1-4)Glc
# In short: as §1
# GalNAc(b1-4)GlcNAc6S = target: GalNAc(b1-4)GlcNAc6S
# In short: as §1
# [24] = target: GlcNAc(a1-4)Gal(b1-4)GalNAc
# In short: as §1
# [25] = target: GlcNAc(a1-4)Gal(b1-4)GlcNAc(b1-3)Gal(b1-4)[Fuc(a1-3)]GlcNAc(b1-3)Gal(b1-4)[Fuc(a1-3)]GlcNAc
# In short: as §1
# [26] = target: GlcNAc(b1-2)[GlcNAc(b1-4)]Man(a1-3)[GlcNAc(b1-4)][GlcNAc(b1-2)Man(a1-6)]Man(b1-4)GlcNAc(b1-4)GlcNAc
# In short: as §1
# [27] = target: GlcNAc(b1-3)Gal(b1-4)GlcNAc(b1-3)Gal(b1-4)GlcNAc(b1-3)Gal(b1-4)GlcNAc(b1-3)Gal(b1-4)GlcNAc(b1-2)[GlcNAc(b1-3)Gal(b1-4)GlcNAc(b1-3)Gal(b1-4)GlcNAc(b1-3)Gal(b1-4)GlcNAc(b1-3)Gal(b1-4)GlcNAc(b1-6)]Man(a1-6)[GlcNAc(b1-3)Gal(b1-4)GlcNAc(b1-3)Gal(b1-4)GlcNAc(b1-3)Gal(b1-4)GlcNAc(b1-3)Gal(b1-4)GlcNAc(b1-2)Man(a1-3)]Man(b1-4)GlcNAc(b1-4)[Fuc(a1-6)]GlcNAc
# In short: as §1
# [28] = target: GlcNAc(b1-3)Gal(b1-4)GlcNAc(b1-3)GalNAc
# In short: as §1
# GlcNAc(b1-3)GalNAc = target: GlcNAc(b1-3)GalNAc
# In short: as §1
# [29] = target: GlcNAc(b1-4)Gal(b1-4)GlcNAc
# In short: as §1
# Kdn(a2-3)Gal(b1-3)GlcNAc = target: Kdn(a2-3)Gal(b1-3)GlcNAc
# In short: as §1
# [30] = target: Man(a1-2)Man(a1-2)Man(a1-6)[Man(a1-3)]Man
# In short: as §1
# MurNAc(b1-4)GlcNAc = target: MurNAc(b1-4)GlcNAc
# In short: as §1
# Neu5Ac(a2-3)GalNAc = target: Neu5Ac(a2-3)GalNAc
# In short: as §1
# [31] = target: Neu5Ac(a2-3)[GalNAc(b1-4)]Gal(b1-4)Glc
# In short: as §1
# [32] = target: Neu5Ac(a2-3)[GalNAc(b1-4)]Gal(b1-4)GlcNAc
# In short: as §1
# [33] = target: Neu5Ac(a2-6)Gal(b1-4)GlcNAc
# In short: as §1
# [34] = target: Neu5Ac(a2-6)Gal(b1-4)GlcNAc(b1-2)Man
# In short: as §1
# [35] = target: Neu5Ac(a2-6)Gal(b1-4)GlcNAc(b1-2)Man(a1-3)Man(b1-4)GlcNAc(b1-4)GlcNAc
# In short: as §1
# [36] = target: Neu5Ac(a2-6)Gal(b1-4)GlcNAc(b1-2)Man(a1-6)[Gal(b1-4)GlcNAc(b1-2)Man(a1-3)]Man(b1-4)GlcNAc(b1-4)GlcNAc
# In short: as §1
# [37] = target: Neu5Ac(a2-6)Gal(b1-4)GlcNAc6S
# In short: as §1
# [38] = target: Neu5Ac(a2-8)Neu5Ac(a2-3)[Gal(b1-3)GalNAc(b1-4)]Gal(b1-4)Glc
# In short: as §1
# [39] = target: Neu5Ac(a2-8)Neu5Ac(a2-8)Neu5Ac(a2-8)Neu5Ac(a2-3)[GalNAc(b1-4)]Gal(b1-4)Glc
# In short: as §1
binder,measurement,setting,value
B1,glycan array binding signal (z-score),[1],-0.133
same,glycan array binding signal (z-score),[2],-0.099
same,glycan array binding signal (z-score),[3],-0.152
same,glycan array binding signal (z-score),[4],-0.142
same,glycan array binding signal (z-score),Fuc(a1-2)Gal(b1-4)Glc6S,-0.09
same,glycan array binding signal (z-score),[5],0.449
same,glycan array binding signal (z-score),[6],-0.041
same,glycan array binding signal (z-score),Fuc(a1-2)Gal6S(b1-4)Glc,0.346
same,glycan array binding signal (z-score),[7],0.024
same,glycan array binding signal (z-score),[8],-0.113
same,glycan array binding signal (z-score),[9],0.577
same,glycan array binding signal (z-score),[10],0.575
same,glycan array binding signal (z-score),[11],0.333
same,glycan array binding signal (z-score),[12],-0.116
same,glycan array binding signal (z-score),[13],-0.19
same,glycan array binding signal (z-score),[14],-0.015
same,glycan array binding signal (z-score),Fuc(a1-4)GlcNAc,-0.115
same,glycan array binding signal (z-score),Gal(a1-3)Gal(b1-3)GlcNAc,-0.124
same,glycan array binding signal (z-score),Gal(a1-3)Gal(b1-4)Glc,-0.119
same,glycan array binding signal (z-score),[15],-0.059
same,glycan array binding signal (z-score),Gal(a1-4)GlcNAc,-0.126
same,glycan array binding signal (z-score),Gal(b1-2)Gal,-0.113
same,glycan array binding signal (z-score),[16],0.071
same,glycan array binding signal (z-score),[17],-0.1
same,glycan array binding signal (z-score),[18],-0.126
same,glycan array binding signal (z-score),[19],-0.125
same,glycan array binding signal (z-score),[20],-0.144
same,glycan array binding signal (z-score),[21],-0.121
same,glycan array binding signal (z-score),GalNAc(a1-3)GalNAc,12.1
same,glycan array binding signal (z-score),[22],12.5
same,glycan array binding signal (z-score),[23],13.4
same,glycan array binding signal (z-score),GalNAc(b1-4)GlcNAc6S,1.8
same,glycan array binding signal (z-score),[24],-0.085
same,glycan array binding signal (z-score),[25],-0.007
same,glycan array binding signal (z-score),[26],-0.133
same,glycan array binding signal (z-score),[27],-0.1
same,glycan array binding signal (z-score),[28],-0.139
same,glycan array binding signal (z-score),GlcNAc(b1-3)GalNAc,-0.101
same,glycan array binding signal (z-score),[29],-0.16
same,glycan array binding signal (z-score),Kdn(a2-3)Gal(b1-3)GlcNAc,-0.169
same,glycan array binding signal (z-score),[30],-0.081
same,glycan array binding signal (z-score),MurNAc(b1-4)GlcNAc,-0.119
same,glycan array binding signal (z-score),Neu5Ac(a2-3)GalNAc,-0.165
same,glycan array binding signal (z-score),[31],4.19
same,glycan array binding signal (z-score),[32],3.09
same,glycan array binding signal (z-score),[33],-0.103
same,glycan array binding signal (z-score),[34],-0.127
same,glycan array binding signal (z-score),[35],-0.098
same,glycan array binding signal (z-score),[36],-0.144
same,glycan array binding signal (z-score),[37],-0.118
same,glycan array binding signal (z-score),[38],-0.124
same,glycan array binding signal (z-score),[39],-0.104
